Reference: PubChem BioAssay (NCATS)
Results filed as inconclusive are left out. Values without a mark were called inactive. Active and inactive are the calls of the source. Calls come from the whole dose curve; as a rule, active = well fitted inhibition curve with a large enough effect; inconclusive = small, poorly fitted or top-dose-only effect; inactive = flat fitted curve, though single readings scatter.
% is set by controls: 0 for no effect and ±100 for the full control effect; potency is the fitted concentration of half-maximal effect.

Test: Primary qHTS for inhibitors of nuclear receptor binding SET domain protein 2 (NSD2) in an isogenic RCH-ACV NSD2 p.E1099K mutant (9B) (AID 1645876); note: nearly all actives have a fitted effect of over 70% in size
Conditions: RCH-ACV (leukaemia line) NSD2 E1099K (9B) viability, CellTiter-Glo, 72 h; series mostly up to 44.9 µM; activity change, negative = viability loss: at the top concentration
For `COc1cc([C@@H](O[C@@H]2O[C@H](CO)[C@@H](O)[C@H](O)[C@H]2O)[C@@H]2CO[C@H](c3ccc(O)c(OC)c3)[C@H]2CO)ccc1O`, the “activity change, negative = viability loss” value was -15.2% [at 17.3 µM]. In the case of `CC1(C)CC[C@]2(C(=O)O[C@@H]3O[C@H](CO)[C@@H](O)[C@H](O)[C@H]3O)CC[C@]3(C)C(=CCC4[C@@]5(C)CC[C@H](O[C@@H]6O[C@H](C(=O)O)[C@@H](O[C@@H]7O[C@H](CO)[C@@H](O)[C@H](O)[C@H]7O)[C@H](O)[C@H]6O)C(C)(C)C5CC[C@]43C)C2C1` (some centres undefined), the outcome is reported as “inactive [at 9.23 µM]”. In the case of `O=c1[nH]ccc2nc(-c3ccc(CN4CCC(c5nc(-c6ccccn6)n[nH]5)CC4)cc3)c(-c3ccccc3)cc12`, the Potency is reported as 32.5 nM (active). In the case of `CC(=O)Nc1cccc2c1c(Sc1ccc(Cl)cc1)c(C)n2CC(=O)O`, the “activity change, negative = viability loss” value is reported as -3.6%. In the case of `Cc1nnc(-c2sc(NC(=O)[C@H](C(C)C)n3c(=O)[nH]c4ccccc4c3=O)nc2C)o1`, the “activity change, negative = viability loss” value is reported as -12.1%. With `COc1ccc(C2OCC3C(c4cc(OC)c5c(c4)OCO5)OCC23)cc1OC` (centres undefined) the “activity change, negative = viability loss” value was -8.26% [at 17.3 µM]. With `CC(=O)OC12CC(C)C(O)C1/C=C(/COC1OC(CO)C(O)C(O)C1O)CCC1C(/C=C(\C)C2=O)C1(C)C` (centres undefined) the “outcome” value was “inactive [at 17.3 µM]”. In the case of `COC(=O)C1=COC(O[C@@H]2O[C@H](COC(=O)/C=C/c3ccc(O)cc3)[C@@H](O)[C@H](O)[C@H]2O)C2C(CO)=CCC12` (some centres undefined), the “activity change, negative = viability loss” value is reported as 1.37% [at 17.3 µM]. With `C[C@@]12CC3(S(=O)(=O)O)OC(O1)[C@]1(COC(=O)c4ccccc4)[C@H]3C[C@]21O[C@@H]1O[C@H](CO)[C@@H](O)[C@H](O)[C@H]1O` the “activity change, negative = viability loss” value was 4.95% [at 17.3 µM].
